# In the supplement of paper PMC7366291:
# Structures can show the parent of a compound that is named as a salt. ± gives the standard deviation or the standard deviation of the averaged measurements.
# Legend:
# Conditions in all cases: 25 µM; exposure: 24-48 hpf
# [1] = test system: Danio rerio Tg(wt1b:EGFP) embryo, pronephros; assay: glomerular separation, fold change vs DMSO control; higher = glomeruli further apart (abnormal)
# Method in brief: (§1)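 In HEPES-buffered E3 with 0.003% PTU and 0.5% DMSO, dechorionated Tg(wt1b:EGFP) zebrafish embryos were exposed to 25 μM compound from 24 to 48 hpf at 28.5°C. Pronephroi were then imaged dorsally at 470 nm in 10 z-slices, in 96-well plates filled with agarose. On maximum projections, a Fiji macro turned 16 manually placed reference points into distances and angles, and values more than 2 SD from the feature mean were excluded. Features are fold changes relative to the mean of DMSO-treated embryos from the same day.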
# [2] = test system: Danio rerio Tg(wt1b:EGFP) embryo, pronephros; assay: glomerular width (mean of left and right), fold change vs DMSO control; higher = wider glomerulus
# Method in brief: as §1
# [3] = test system: Danio rerio Tg(wt1b:EGFP) embryo, pronephros; assay: fraction of imaged embryos annotated as normal kidney; higher = less nephrotoxic; extreme values may be limits of the assay
# Method in brief: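 Zebrafish embryos carrying Tg(wt1b:EGFP) were dechorionated and exposed to 25 μM compound (0.5% DMSO) between 24 and 48 hpf at 28.5°C. Their pronephroi were imaged by widefield fluorescence, and each embryo was classed by hand from maximum projections. The measure is the fraction of embryos per treatment falling in the normal-kidney category.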
# [4] = test system: Danio rerio Tg(wt1b:EGFP) embryo, pronephros; assay: pronephric angle neck segment to proximal convoluted tubule (mean of left and right), fold change vs DMSO control; higher = larger pronephric angle
# Method in brief: as §1
Structure (SMILES),glomerular separation [1],glomerular width [2],fraction of imaged embryos annotated as normal kidney [3],pronephric angle neck segment [4]
C#C[C@]1(O)CC[C@H]2[C@@H]3CCC4=Cc5oncc5C[C@]4(C)[C@H]3CC[C@@]21C [Danazol],3.7 ± 1.5,0.592 ± 0.0074,0,1.1 ± 0.12
CC(C(=O)O)c1ccc(C(=O)c2cccs2)cc1 (stereo unspecified) [Suprofen],1.78 ± 0.63,1.02 ± 0.14,0.75,1.03 ± 0.081
COc1ccc2c(c1)c(CC(=O)OCC(=O)O)c(C)n2C(=O)c1ccc(Cl)cc1 [Acemetacin],1.28 ± 0.69,1.04 ± 0.027,0.917,1.08 ± 0.039
CNC(=C[N+](=O)[O-])NCCSCc1ccc(CN(C)C)o1 [Ranitidine hydrochloride],0.923 ± 0.34,0.941 ± 0.074,0.667,1.1 ± 0.051
CC(=C(CCO)SSCC1CCCO1)N(C=O)Cc1cnc(C)nc1N (stereo in doubt) [Fursultiamine Hydrochloride],1.06 ± 0.24,0.996 ± 0.027,0.833,1.005 ± 0.0057
C#C[C@]1(O)CC[C@H]2[C@@H]3CCC4=CC(=O)CC[C@@H]4[C@H]3CC[C@@]21CC [Norgestrel-(-)-D],0.798 ± 0.23,1.016 ± 0.0075,1,1.03 ± 0.013
CN1[C@@H]2CC[C@H]1C[C@@H](OC(c1ccccc1)c1ccccc1)C2 [Benztropine mesylate],0.821 ± 0.18,1 ± 0.025,0.833,1.04 ± 0.011
COc1ccc(C2CNC(=O)C2)cc1OC1CCCC1 (stereo unspecified) [Rolipram],0.895 ± 0.31,0.955 ± 0.023,0.833,1.08 ± 0.086
C=C1/C(=C\C=C2/CCC[C@]3(C)[C@@H]([C@H](C)/C=C/[C@@H](O)C4CC4)CC[C@@H]23)C[C@@H](O)C[C@@H]1O [Calcipotriene],1.01 ± 0.34,1.06 ± 0.012,0.75,0.89787 ± 0.00058
